# Assay results from paper PMC7862700, “An all-to-all approach to the identification of sequence-specific readers for epigenetic DNA modifications on cytosine”.
# How the values were obtained:
# Experiment in all cases: DAPPL (digital affinity profiling via proximity ligation, sequencing); 10 mM Tris-HCl pH 7.5, 50 mM NaCl, 1 mM DTT, 4% glycerol, room temperature, 30 min; GST-TFs on glutathione beads, 16-mer random dsDNA library, 0.1% formaldehyde crosslink after washing; high values mean tight binding
# FLI1 = target: T1, FLI1 (Homo sapiens, UniProt Q01543 1-452); details: protein: recombinant; tags: N-terminal GST; dsDNA, one strand shown
# T1 sequence: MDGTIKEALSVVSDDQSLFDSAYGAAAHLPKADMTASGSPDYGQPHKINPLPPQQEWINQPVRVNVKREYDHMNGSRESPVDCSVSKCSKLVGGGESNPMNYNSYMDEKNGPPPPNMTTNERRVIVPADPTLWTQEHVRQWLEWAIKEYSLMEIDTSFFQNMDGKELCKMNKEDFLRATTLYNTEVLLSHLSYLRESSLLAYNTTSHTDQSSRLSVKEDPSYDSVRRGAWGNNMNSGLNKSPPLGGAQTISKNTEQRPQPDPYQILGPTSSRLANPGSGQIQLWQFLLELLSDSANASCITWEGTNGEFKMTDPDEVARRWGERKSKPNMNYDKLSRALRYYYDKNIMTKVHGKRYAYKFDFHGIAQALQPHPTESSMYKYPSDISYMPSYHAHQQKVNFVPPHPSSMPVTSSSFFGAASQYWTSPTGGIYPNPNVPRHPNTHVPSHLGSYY
# Procedure, shortened: (§1)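 The binding signal reported is, for every hexamer, its read frequency for a factor over its read frequency for the tag-only sample. Reads came from pools of yeast-expressed, GST-fused human transcription factors on glutathione beads, barcoded with DNA and mixed with that sample, which were incubated with 200 nmole of a random double-stranded 16-mer DNA library in Tris/NaCl/DTT/glycerol buffer at room temperature for 30 min. After washing, the pools were crosslinked with 0.1% formaldehyde, proximity-ligated with BsaI/T4 ligase for 1 h at 37 °C, PCR-amplified and sequenced on an Illumina NextSeq500.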
# ELK1 = target: T2, ELK1 (Homo sapiens, UniProt P19419 1-428); details: protein: recombinant; tags: N-terminal GST; dsDNA, one strand shown
# T2 sequence: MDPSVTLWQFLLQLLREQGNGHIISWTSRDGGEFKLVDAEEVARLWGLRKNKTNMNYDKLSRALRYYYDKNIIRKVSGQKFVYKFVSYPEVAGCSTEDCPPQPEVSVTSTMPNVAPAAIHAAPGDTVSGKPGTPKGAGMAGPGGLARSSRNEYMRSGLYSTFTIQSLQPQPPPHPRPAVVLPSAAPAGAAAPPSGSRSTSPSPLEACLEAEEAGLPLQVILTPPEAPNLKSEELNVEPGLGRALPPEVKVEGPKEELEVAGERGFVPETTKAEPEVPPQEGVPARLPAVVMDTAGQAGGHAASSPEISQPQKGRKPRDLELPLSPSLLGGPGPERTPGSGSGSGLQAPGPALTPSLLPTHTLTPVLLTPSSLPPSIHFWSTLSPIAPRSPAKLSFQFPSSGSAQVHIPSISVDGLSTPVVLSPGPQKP
# Procedure, shortened: as §1
# GABPA = target: T3, GABPA (Homo sapiens, UniProt Q06546 1-454); details: protein: recombinant; tags: N-terminal GST; dsDNA, one strand shown
# T3 sequence: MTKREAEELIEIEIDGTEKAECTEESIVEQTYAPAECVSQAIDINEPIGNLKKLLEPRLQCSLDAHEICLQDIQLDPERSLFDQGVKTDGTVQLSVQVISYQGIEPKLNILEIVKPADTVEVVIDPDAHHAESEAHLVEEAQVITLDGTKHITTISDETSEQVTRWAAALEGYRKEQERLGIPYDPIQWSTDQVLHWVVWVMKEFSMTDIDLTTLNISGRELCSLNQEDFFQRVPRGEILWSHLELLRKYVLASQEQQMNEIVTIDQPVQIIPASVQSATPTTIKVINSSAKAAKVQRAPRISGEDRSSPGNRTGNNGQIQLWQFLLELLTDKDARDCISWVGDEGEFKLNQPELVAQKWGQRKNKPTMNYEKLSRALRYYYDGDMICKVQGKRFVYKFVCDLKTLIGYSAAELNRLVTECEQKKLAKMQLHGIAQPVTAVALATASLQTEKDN
# Procedure, shortened: as §1
# ERG = target: T4, ERG (Homo sapiens, UniProt P11308 1-479); details: protein: recombinant; tags: N-terminal GST; dsDNA, one strand shown
# T4 sequence: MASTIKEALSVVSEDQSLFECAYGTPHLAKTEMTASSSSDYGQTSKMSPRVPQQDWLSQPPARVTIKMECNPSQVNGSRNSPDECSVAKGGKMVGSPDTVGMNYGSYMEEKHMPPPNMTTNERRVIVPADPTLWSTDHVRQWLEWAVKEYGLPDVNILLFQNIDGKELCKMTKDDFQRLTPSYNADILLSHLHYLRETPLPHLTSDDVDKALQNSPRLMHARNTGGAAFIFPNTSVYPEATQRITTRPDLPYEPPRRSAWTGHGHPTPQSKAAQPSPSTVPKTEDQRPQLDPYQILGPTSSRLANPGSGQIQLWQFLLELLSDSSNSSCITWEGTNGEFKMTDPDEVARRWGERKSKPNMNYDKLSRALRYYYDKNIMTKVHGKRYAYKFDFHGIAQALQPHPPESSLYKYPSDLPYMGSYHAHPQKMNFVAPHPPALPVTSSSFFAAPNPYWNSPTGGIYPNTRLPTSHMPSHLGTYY
# Procedure, shortened: as §1
# ELF1 = ELF1 (Homo sapiens, UniProt P32519 1-619); details: protein: recombinant; tags: N-terminal GST; dsDNA, one strand shown
# Procedure, shortened: as §1
# EHF = target: T5, EHF (Homo sapiens, UniProt Q9NZC4 1-300); details: protein: recombinant; tags: N-terminal GST; dsDNA, one strand shown
# T5 sequence: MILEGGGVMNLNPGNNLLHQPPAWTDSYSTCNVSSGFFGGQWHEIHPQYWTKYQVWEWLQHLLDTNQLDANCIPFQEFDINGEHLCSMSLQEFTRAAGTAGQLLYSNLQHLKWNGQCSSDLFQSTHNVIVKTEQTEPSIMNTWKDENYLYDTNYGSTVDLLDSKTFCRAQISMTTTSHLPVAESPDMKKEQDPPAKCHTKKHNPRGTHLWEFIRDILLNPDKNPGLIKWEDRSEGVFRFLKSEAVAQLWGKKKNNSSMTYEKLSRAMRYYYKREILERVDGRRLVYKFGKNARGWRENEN
# Procedure, shortened: as §1
# SPI1 = SPI1 (Homo sapiens, UniProt P17947 1-270); details: protein: recombinant; tags: N-terminal GST; dsDNA, one strand shown
# Procedure, shortened: as §1
# SPIB = SPIB (Homo sapiens, UniProt Q01892 1-262); details: protein: recombinant; tags: N-terminal GST; dsDNA, one strand shown
# Procedure, shortened: as §1
# ELK3 = target: T6, ELK3 (Homo sapiens, UniProt P41970 1-407); details: protein: recombinant; tags: N-terminal GST; dsDNA, one strand shown
# T6 sequence: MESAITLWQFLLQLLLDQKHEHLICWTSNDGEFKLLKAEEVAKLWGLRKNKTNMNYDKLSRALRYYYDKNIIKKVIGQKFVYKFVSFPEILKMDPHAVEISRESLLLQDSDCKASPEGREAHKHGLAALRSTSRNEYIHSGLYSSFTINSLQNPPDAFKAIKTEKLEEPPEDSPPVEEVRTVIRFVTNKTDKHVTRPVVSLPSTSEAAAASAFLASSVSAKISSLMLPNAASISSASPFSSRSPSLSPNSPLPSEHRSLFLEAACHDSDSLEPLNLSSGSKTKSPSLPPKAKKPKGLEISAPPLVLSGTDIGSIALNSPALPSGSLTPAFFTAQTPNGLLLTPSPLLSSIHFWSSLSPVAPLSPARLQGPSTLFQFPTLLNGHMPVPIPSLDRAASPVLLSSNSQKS
# Procedure, shortened: as §1
# FEV = target: T7, FEV (Homo sapiens, UniProt Q99581 1-238); details: protein: recombinant; tags: N-terminal GST; dsDNA, one strand shown
# T7 sequence: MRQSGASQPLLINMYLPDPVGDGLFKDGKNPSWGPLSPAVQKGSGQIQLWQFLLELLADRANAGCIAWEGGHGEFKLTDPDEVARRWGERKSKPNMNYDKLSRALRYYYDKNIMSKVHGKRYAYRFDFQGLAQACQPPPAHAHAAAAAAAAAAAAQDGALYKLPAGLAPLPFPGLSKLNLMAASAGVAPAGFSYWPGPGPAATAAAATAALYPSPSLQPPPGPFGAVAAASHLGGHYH
# Procedure, shortened: as §1
# ETV5 = ETV5 (Homo sapiens, UniProt P41161 1-510); details: protein: recombinant; tags: N-terminal GST; dsDNA, one strand shown
# Procedure, shortened: as §1
# HSF1 = HSF1 (Homo sapiens, UniProt Q00613 1-529); details: protein: recombinant; tags: N-terminal GST; chain copies: 3; dsDNA, one strand shown
# Procedure, shortened: as §1
# SPIC = target: T8, SPIC (Homo sapiens, UniProt Q8N5J4 1-248); details: protein: recombinant; tags: N-terminal GST; dsDNA, one strand shown
# T8 sequence: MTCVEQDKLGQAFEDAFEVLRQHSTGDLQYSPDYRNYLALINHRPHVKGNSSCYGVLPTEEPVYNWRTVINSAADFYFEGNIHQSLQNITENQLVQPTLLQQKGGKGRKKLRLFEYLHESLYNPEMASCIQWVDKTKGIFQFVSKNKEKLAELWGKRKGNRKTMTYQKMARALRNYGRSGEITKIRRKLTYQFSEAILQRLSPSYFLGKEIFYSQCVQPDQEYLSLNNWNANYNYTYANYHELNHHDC
# Procedure, shortened: as §1
# ELF4 = ELF4 (Homo sapiens, UniProt Q99607 1-663); details: protein: recombinant; tags: N-terminal GST; dsDNA, one strand shown
# Procedure, shortened: as §1
# ELK4 = target: T9, ELK4 (Homo sapiens, UniProt P28324-2 1-405); details: protein: recombinant; tags: N-terminal GST; dsDNA, one strand shown
# T9 sequence: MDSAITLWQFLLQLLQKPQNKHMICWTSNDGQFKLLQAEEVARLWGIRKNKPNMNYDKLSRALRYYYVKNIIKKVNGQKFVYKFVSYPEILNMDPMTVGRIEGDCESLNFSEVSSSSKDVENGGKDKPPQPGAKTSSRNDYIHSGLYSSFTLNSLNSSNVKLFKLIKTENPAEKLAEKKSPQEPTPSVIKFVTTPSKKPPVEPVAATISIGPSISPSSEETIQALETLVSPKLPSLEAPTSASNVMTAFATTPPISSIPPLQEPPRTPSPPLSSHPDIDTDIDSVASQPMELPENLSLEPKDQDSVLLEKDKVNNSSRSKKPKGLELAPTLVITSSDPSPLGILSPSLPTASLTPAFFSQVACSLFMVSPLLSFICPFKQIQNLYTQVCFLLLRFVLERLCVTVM
# Procedure, shortened: as §1
# ETV2 = target: T10, ETV2 (Homo sapiens, UniProt O00321 1-342); details: protein: recombinant; tags: N-terminal GST; dsDNA, one strand shown
# T10 sequence: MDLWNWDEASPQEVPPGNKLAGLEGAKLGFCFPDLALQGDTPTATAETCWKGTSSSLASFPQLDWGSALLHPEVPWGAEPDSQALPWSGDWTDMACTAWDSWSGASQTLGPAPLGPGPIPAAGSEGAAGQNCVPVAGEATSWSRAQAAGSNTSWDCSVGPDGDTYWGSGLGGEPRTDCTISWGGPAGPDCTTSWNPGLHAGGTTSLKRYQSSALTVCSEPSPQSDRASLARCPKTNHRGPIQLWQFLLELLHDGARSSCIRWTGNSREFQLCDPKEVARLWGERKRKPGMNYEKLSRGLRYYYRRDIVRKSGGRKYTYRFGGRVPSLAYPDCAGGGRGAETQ
# Procedure, shortened: as §1
# ELF3 = target: T11, ELF3 (Homo sapiens, UniProt P78545 1-371); details: protein: recombinant; tags: N-terminal GST; dsDNA, one strand shown
# T11 sequence: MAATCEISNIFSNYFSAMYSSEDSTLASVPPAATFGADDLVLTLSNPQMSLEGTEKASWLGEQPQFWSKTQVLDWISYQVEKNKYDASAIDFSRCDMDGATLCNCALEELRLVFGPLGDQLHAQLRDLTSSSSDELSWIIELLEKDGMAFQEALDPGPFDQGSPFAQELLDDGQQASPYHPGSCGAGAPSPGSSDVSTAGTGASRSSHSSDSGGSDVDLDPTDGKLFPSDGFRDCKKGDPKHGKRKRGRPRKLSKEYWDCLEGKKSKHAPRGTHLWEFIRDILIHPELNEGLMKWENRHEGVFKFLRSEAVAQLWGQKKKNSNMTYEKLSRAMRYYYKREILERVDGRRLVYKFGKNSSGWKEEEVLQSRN
# Procedure, shortened: as §1
# CRX = CRX (Homo sapiens, UniProt O43186 1-299); details: protein: recombinant; tags: N-terminal GST; dsDNA, one strand shown
# Procedure, shortened: as §1
# ETV1 = ETV1 (Homo sapiens, UniProt P50549 1-477); details: protein: recombinant; tags: N-terminal GST; dsDNA, one strand shown
# Procedure, shortened: as §1
# Chain of CRX (O43186 whole entry): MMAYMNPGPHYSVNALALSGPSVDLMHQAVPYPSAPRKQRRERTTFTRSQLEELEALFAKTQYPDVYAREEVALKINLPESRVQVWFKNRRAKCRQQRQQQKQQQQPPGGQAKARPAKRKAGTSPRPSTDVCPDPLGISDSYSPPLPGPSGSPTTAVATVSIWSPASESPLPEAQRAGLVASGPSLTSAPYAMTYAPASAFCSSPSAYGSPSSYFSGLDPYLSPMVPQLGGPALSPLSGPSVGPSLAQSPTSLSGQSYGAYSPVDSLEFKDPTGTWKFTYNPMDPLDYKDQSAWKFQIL
# Chain of ELF1 (P32519 whole entry): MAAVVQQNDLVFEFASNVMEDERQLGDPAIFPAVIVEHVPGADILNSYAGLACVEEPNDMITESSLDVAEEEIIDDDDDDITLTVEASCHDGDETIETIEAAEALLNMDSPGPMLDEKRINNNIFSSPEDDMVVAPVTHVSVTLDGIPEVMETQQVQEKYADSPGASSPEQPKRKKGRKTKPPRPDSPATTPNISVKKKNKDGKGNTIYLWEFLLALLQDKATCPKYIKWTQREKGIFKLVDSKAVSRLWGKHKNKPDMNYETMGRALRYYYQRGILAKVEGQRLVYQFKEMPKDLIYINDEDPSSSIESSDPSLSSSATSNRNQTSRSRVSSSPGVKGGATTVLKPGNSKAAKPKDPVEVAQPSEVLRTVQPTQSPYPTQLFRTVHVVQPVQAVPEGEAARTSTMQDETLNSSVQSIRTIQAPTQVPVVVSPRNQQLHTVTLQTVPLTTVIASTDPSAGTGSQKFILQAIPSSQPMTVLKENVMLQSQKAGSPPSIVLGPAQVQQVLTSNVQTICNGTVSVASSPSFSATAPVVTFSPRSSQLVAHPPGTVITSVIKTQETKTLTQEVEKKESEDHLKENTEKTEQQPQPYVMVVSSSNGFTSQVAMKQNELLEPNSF
# Chain of ETV5 (P41161 whole entry): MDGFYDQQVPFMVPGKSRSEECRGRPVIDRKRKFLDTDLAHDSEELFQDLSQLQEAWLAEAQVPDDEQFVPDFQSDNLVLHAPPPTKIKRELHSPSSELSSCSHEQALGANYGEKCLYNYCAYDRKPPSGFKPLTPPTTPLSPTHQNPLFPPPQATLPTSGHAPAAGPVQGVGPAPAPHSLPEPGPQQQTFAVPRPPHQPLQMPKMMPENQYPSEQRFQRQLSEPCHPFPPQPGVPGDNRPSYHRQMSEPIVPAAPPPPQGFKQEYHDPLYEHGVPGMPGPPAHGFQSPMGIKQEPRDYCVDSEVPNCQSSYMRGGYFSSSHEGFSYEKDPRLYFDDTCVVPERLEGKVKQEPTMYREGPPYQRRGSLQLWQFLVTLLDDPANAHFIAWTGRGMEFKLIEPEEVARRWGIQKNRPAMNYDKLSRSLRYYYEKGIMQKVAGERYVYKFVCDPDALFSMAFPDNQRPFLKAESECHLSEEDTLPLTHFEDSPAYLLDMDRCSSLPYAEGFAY
# Chain of ETV1 (P50549 whole entry): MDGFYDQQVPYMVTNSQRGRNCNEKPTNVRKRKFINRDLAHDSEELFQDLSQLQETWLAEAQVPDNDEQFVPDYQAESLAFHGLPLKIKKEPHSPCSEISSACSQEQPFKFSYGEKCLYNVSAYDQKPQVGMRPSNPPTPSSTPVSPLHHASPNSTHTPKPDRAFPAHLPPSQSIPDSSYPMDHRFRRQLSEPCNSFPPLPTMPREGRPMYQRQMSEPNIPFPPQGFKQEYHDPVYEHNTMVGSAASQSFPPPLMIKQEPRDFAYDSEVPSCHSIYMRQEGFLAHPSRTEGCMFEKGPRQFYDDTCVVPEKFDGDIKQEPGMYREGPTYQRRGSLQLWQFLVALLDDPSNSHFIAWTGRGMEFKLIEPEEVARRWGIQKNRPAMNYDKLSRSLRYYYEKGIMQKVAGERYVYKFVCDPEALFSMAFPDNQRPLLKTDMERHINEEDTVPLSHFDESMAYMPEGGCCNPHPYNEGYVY
# Chain of SPIB (Q01892 whole entry): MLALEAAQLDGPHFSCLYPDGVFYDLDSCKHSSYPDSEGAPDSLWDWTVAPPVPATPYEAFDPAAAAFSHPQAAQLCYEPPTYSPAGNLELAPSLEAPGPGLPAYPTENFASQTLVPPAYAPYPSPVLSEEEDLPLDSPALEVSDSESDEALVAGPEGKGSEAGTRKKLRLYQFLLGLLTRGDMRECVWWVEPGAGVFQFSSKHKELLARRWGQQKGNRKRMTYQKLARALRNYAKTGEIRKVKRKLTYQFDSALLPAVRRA
# Chain of HSF1 (Q00613 whole entry): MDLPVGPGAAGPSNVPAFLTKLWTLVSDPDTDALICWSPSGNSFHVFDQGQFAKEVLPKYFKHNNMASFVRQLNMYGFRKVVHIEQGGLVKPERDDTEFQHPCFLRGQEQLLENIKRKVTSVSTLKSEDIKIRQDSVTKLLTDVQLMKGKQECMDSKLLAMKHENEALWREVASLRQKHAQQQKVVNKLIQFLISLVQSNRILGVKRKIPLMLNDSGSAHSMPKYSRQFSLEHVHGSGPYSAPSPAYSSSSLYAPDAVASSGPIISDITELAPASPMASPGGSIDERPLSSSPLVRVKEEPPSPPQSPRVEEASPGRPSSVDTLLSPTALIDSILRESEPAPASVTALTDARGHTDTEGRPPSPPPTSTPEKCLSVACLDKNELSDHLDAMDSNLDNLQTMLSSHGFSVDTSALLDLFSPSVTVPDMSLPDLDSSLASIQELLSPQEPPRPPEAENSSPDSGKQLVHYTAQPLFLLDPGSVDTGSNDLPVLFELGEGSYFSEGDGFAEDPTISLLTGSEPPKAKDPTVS
# Chain of ELF4 (Q99607 whole entry): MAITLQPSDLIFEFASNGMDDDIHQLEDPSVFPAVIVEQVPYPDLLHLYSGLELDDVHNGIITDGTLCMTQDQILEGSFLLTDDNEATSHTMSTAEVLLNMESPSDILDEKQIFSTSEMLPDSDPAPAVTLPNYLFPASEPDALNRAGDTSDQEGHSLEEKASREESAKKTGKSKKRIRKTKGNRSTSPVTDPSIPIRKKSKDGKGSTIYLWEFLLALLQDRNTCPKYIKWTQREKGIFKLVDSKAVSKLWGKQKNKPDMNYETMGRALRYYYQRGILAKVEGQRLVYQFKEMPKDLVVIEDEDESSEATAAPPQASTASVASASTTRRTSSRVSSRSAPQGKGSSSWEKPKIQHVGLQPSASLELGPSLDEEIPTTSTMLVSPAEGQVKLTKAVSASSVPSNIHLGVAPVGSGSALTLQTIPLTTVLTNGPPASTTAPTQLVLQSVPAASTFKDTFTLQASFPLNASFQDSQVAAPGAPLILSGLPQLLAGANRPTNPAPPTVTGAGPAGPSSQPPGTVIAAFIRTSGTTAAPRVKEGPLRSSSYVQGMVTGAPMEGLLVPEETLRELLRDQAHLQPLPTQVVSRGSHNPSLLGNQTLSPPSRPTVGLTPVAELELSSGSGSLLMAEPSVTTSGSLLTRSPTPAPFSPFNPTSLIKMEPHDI
sequence,measurement,setting,value
CGACCT,binding signal,FLI1,"1.44 fold enrichment (6-mer frequency, TF over GST control)"
same,binding signal,ELK1,"1.44 fold enrichment (6-mer frequency, TF over GST control)"
same,binding signal,GABPA,"1.54 fold enrichment (6-mer frequency, TF over GST control)"
same,binding signal,ERG,"1.46 fold enrichment (6-mer frequency, TF over GST control)"
same,binding signal,ELF1,"1.6 fold enrichment (6-mer frequency, TF over GST control)"
same,binding signal,EHF,"1.39 fold enrichment (6-mer frequency, TF over GST control)"
same,binding signal,SPI1,"1.4 fold enrichment (6-mer frequency, TF over GST control)"
same,binding signal,SPIB,"1.63 fold enrichment (6-mer frequency, TF over GST control)"
same,binding signal,ELK3,"1.7 fold enrichment (6-mer frequency, TF over GST control)"
same,binding signal,FEV,"1.59 fold enrichment (6-mer frequency, TF over GST control)"
same,binding signal,ETV5,"1.61 fold enrichment (6-mer frequency, TF over GST control)"
same,binding signal,HSF1,"1.35 fold enrichment (6-mer frequency, TF over GST control)"
same,binding signal,SPIC,"1.41 fold enrichment (6-mer frequency, TF over GST control)"
same,binding signal,ELF4,"1.61 fold enrichment (6-mer frequency, TF over GST control)"
same,binding signal,ELK4,"1.56 fold enrichment (6-mer frequency, TF over GST control)"
same,binding signal,ETV2,"1.73 fold enrichment (6-mer frequency, TF over GST control)"
same,binding signal,ELF3,"1.45 fold enrichment (6-mer frequency, TF over GST control)"
same,binding signal,CRX,"1.21 fold enrichment (6-mer frequency, TF over GST control)"
same,binding signal,ETV1,"1.55 fold enrichment (6-mer frequency, TF over GST control)"
